# Data as given in PubChem BioAssay (Tox21).
# Where “and” joins values, the source holds several entries; their conditions need not be identical. Equal values may be shown once. Results filed as inconclusive are left out. Entries that show only a call come without a potency. The source holds several records for some structures; these can differ, active in one and inactive in another. Calls of active or inactive are those of the source. Unless noted, calls follow the shape of the dose curve; as a rule, active = well fitted curve in the direction sought with a large enough effect in the repeat runs; inconclusive = weak or mixed curves; inactive = no such curve, though single readings can be large; an effect the other way counts as inactive or inconclusive.
# Key:
# [1] = qHTS assay to identify small molecule antagonists of the thyroid receptor (TR) signaling pathway - cell viability counter screen (AID 743064); also: nearly all actives have a fitted effect of over 50% in size; also: potency is read from the fitted curve at half-maximal effect
# How it was run: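 GH3.TRE-Luc rat pituitary cells carrying a TRE-luciferase reporter were treated with compound plus 1 nM T3 (final) for 23.5 h at 37 °C. Viability was then read in the same wells by CellTiter-Fluor fluorescence after a further 30 min.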
# [2] = qHTS assay to identify small molecule antagonists of the thyroid receptor (TR) signaling pathway (AID 743065); also: nearly all actives have a fitted effect of over 55% in size; also: potency is read from the fitted curve at half-maximal effect
# How it was run: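 GH3.TRE-Luc rat pituitary cells carrying two TR response elements driving luciferase were plated for 4 h, given compound plus 1 nM T3 (final), and incubated 23.5 h at 37 C. ONE-Glo luminescence measured reporter inhibition; CellTiter-Fluor fluorescence tracked cytotoxicity.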
# [3] = test system: thyroid hormone receptor (rat, GH3 cells); assay: qHTS assay to identify small molecule agonists of the thyroid receptor (TR) signaling pathway (AID 743066; calls by dose curve)
# [4] = molecular target: Estrogen receptor (Homo sapiens) (UniProt P03372); assay: qHTS assay to identify small molecule antagonists of the estrogen receptor alpha (ER-alpha) signaling pathway (AID 743069; active = well fitted curve in the direction sought with a large enough effect in the signal ratio in the repeat runs, not every such curve was filed as active; the % refers to the signal ratio)
# How it was run: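 HEK293 cells stably carrying an ER-alpha-UAS-bla beta-lactamase reporter were pre-cultured overnight in 2% charcoal-stripped FBS medium. Test compounds in DMSO were added together with 17beta-estradiol for 18 hr at 37C. Read-out was fluorescence after 2 hr with LiveBLAzer B/G FRET substrate at room temperature.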
# [5] = qHTS assay to identify small molecule antagonists of the estrogen receptor alpha (ER-alpha) signaling pathway - cell viability counter screen (AID 743074; calls by dose curve; also: nearly all actives have a fitted effect of over 45% in size)
# [6] = molecular target: Estrogen receptor (Homo sapiens) (UniProt P03372); assay: qHTS assay to identify small molecule agonists of the estrogen receptor alpha (ER-alpha) signaling pathway (AID 743075; calls by dose curve)
# [7] = molecular target: Estrogen receptor (Homo sapiens) (UniProt P03372); assay: qHTS assay to identify small molecule agonists of the estrogen receptor alpha (ER-alpha) signaling pathway using the BG1 cell line (AID 743079); also: nearly all actives have a fitted effect of over 20% in size
# [8] = qHTS assay to identify small molecule antagonists of the estrogen receptor alpha (ER-alpha) signaling pathway using the BG1 cell line (AID 743080; calls by dose curve;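 also: BG1 cells stimulated with 17beta-estradiol alongside compound; nearly all actives have a fitted effect of over 25% in size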; also: potency is read from the fitted curve at half-maximal effect)
# How it was run: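 Luciferase inhibition measured with ONE-Glo after 30 min at RT in BG1Luc4E2 cells given test compounds and 17beta-estradiol for 21.5 h at 37 C; CellTiter-Fluor viability read in the same wells beforehand.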
# [9] = qHTS assay to identify small molecule antagonists of the estrogen receptor alpha (ER-alpha) signaling pathway using the BG1 cell line - cell viability counter screen (AID 743081);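 also: compound given together with 17beta-estradiol as the ER stimulus; series mostly up to about 70 µM; nearly all actives have a fitted effect of over 45% in size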
# Aromatase (Homo sapiens) = Aromatase (Homo sapiens) (UniProt P11511); assay: qHTS assay to identify aromatase inhibitors (AID 743083); also: series mostly up to about 70 µM; nearly all actives have a fitted effect of over 55% in size
# [10] = qHTS assay to identify aromatase inhibitors - cell viability counter screen (AID 743084);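 also: cells stimulated with testosterone during compound exposure; nearly all actives have a fitted effect of over 55% in size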; also: potency is read from the fitted curve at half-maximal effect
# [11] = molecular target: Peroxisome proliferator-activated receptor gamma (Homo sapiens) (UniProt P37231); assay: qHTS assay to identify small molecule agonists of the peroxisome proliferator-activated receptor gamma (PPARg) signaling pathway (AID 743094; active = well fitted activation curve with a large enough effect in the signal ratio in the repeat runs, not every such curve was filed as active; the % refers to the signal ratio)
# How it was run: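 Compounds dissolved in DMSO were added to PPARg UAS-bla HEK293H cells for 17 h at 37C, and reporter expression was quantified by fluorescence intensity after 1 h with LiveBLAzer B/G FRET substrate.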
# [12] = molecular target: Peroxisome proliferator-activated receptor gamma (Homo sapiens) (UniProt P37231); assay: qHTS assay to identify small molecule antagonists of the peroxisome proliferator-activated receptor gamma (PPARg) signaling pathway (AID 743191; calls by dose curve; also: series mostly up to about 63 µM; nearly all actives have a fitted effect of over 30% in size)
# How it was run: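 GeneBLAzer PPARg UAS-bla HEK293H cells carrying a UAS-driven beta-lactamase reporter were plated at 3000 cells/well, preincubated 5 h at 37C, then given compound for 17 h at 37C; LiveBLAzer B/G FRET substrate was read after 1 h at room temperature.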
# [13] = qHTS assay to identify small molecule antagonists of the peroxisome proliferator-activated receptor gamma (PPARg) signaling pathway - cell viability counter screen (AID 743194); also: nearly all actives have a fitted effect of over 55% in size
# How it was run: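 PPARg-UAS-bla HEK293H cells were plated, rested 5 h at 37 C, then treated with compounds plus rosiglitazone (50 nM final) for 17 h at 37 C; viability was then read by CellTiter-Glo luminescence after 30 min at room temperature.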
# [14] = qHTS assay for small molecule agonists of the antioxidant response element (ARE) signaling pathway (AID 743202; active = well fitted activation curve with a large enough effect in the signal ratio in the repeat runs, not every such curve was filed as active; the % refers to the signal ratio)
# How it was run: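 Read-out: LiveBLAzer B/G FRET substrate fluorescence after 2 h at room temperature, following 16 h compound treatment at 37 C of HepG2 cells carrying an ARE-driven beta-lactamase reporter.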
# [15] = qHTS assay for small molecule agonists of the antioxidant response element (ARE) signaling pathway - cell viability counter screen (AID 743203; calls by dose curve; also: nearly all actives have a fitted effect of over 55% in size)
# How it was run: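 Following 16 hrs of compound treatment at 37C, HepG2 cells with an ARE-controlled beta-lactamase gene were lysed with CellTiter-Glo. Luminescence was read after 30 min at room temperature.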
# [16] = qHTS assay for small molecule activators of the heat shock response signaling pathway - cell viability counter screen (AID 743209); also: nearly all actives have a fitted effect of over 50% in size
# How it was run: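 Readout: CellTiter-Glo luminescence, 30 min at room temperature. System: HSE-bla HeLa cells, 1500/well, plated overnight. Treatment: compounds in DMSO, 5 h at 37 C.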
# [17] = qHTS assay for small molecule activators of the heat shock response signaling pathway (AID 743210; active = well fitted activation curve with a large enough effect in the signal ratio in the repeat runs, with a control signal flat, not every such curve was filed as active; the % refers to the signal ratio; also: series mostly up to about 63 µM)
# How it was run: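 HSE-bla HeLa cells (beta-lactamase reporter under heat shock response elements) were exposed to compounds for 5 h at 37 C, then loaded with LiveBLAzer B/G FRET substrate for 2.5 h at room temperature before fluorescence reading.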
# [18] = molecular target: Aryl hydrocarbon receptor (Homo sapiens) (UniProt P35869); assay: qHTS assay to identify small molecule that activate the aryl hydrocarbon receptor (AhR) signaling pathway (AID 743085);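 also: HG2L7.5c1 human HepG2 liver cells with stably integrated DRE-driven firefly reporter; series mostly up to about 70 µM; nearly all actives have a fitted effect of over 15% in size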
# How it was run: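 HepG2 cells (HG2L7.5c1) stably carrying a firefly luciferase reporter driven by 20 dioxin responsive elements were exposed to compound for 24 h at 37C after a 5 h settling period; luminescence rise (ONE-Glo) indicated activation.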
# [19] = qHTS assay to identify small molecule that activate the aryl hydrocarbon receptor (AhR) signaling pathway - cell viability counter screen (AID 743086); also: nearly all actives have a fitted effect of over 45% in size; also: potency is read from the fitted curve at half-maximal effect
# How it was run: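 HepG2-AhR-luc (HG2L7.5c1) cells, 4000/well, were preincubated 5 h at 37C, exposed to compound in qHTS format for 24 hr at 37C, then given CellTiter-Fluor for 30 min; viability was read as fluorescence in the reporter wells.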
# Sequence of Aryl hydrocarbon receptor (Homo sapiens) (P35869 whole entry, looked up): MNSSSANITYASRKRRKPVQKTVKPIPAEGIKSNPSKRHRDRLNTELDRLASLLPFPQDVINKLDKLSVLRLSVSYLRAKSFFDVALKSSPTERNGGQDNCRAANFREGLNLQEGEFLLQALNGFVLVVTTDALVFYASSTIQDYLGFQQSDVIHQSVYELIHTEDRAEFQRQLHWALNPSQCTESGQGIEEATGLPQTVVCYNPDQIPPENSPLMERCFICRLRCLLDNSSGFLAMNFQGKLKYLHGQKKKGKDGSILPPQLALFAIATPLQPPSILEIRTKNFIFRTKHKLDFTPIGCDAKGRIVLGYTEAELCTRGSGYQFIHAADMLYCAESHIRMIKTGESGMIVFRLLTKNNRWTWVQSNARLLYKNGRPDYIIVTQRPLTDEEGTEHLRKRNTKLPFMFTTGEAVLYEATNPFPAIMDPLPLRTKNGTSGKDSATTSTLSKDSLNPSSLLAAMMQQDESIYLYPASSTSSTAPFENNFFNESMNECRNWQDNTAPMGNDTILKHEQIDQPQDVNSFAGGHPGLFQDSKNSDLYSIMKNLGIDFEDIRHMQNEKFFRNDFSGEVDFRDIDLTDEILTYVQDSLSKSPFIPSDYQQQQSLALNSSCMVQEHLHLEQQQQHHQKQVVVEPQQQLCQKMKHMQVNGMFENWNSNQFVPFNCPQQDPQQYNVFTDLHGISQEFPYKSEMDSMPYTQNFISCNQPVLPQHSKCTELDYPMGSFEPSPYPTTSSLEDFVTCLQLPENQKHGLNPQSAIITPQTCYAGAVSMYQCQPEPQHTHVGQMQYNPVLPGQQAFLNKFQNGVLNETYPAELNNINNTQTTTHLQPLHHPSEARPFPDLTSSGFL
# Sequence of Peroxisome proliferator-activated receptor gamma (Homo sapiens) (P37231 whole entry, looked up): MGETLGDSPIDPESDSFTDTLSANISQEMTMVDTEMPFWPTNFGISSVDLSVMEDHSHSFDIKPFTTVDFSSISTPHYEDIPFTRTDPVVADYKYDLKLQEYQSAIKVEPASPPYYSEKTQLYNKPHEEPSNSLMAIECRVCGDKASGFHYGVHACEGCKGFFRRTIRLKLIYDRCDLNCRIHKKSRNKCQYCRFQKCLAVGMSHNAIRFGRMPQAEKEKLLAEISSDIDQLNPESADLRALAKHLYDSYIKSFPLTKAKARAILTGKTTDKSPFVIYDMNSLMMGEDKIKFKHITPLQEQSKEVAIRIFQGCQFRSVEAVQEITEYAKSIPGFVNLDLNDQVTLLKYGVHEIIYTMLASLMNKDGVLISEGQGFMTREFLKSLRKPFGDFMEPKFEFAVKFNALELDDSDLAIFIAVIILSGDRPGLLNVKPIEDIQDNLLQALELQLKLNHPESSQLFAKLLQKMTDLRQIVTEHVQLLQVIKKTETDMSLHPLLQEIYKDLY
# Sequence of Aromatase (Homo sapiens) (P11511 whole entry, looked up): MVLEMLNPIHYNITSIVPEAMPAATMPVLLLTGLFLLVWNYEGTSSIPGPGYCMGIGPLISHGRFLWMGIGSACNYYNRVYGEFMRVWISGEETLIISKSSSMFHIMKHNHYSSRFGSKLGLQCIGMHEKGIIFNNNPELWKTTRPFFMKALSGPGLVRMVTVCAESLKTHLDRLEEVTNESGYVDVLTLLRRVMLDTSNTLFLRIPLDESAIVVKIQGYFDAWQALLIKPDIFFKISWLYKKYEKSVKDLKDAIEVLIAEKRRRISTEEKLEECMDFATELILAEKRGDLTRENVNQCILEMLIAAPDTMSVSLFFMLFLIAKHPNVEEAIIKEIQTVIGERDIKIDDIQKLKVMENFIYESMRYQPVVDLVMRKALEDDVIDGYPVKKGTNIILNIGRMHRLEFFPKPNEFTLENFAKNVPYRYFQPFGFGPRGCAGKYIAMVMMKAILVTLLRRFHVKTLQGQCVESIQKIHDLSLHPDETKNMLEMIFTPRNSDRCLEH
# Sequence of Estrogen receptor (Homo sapiens) (P03372 whole entry, looked up): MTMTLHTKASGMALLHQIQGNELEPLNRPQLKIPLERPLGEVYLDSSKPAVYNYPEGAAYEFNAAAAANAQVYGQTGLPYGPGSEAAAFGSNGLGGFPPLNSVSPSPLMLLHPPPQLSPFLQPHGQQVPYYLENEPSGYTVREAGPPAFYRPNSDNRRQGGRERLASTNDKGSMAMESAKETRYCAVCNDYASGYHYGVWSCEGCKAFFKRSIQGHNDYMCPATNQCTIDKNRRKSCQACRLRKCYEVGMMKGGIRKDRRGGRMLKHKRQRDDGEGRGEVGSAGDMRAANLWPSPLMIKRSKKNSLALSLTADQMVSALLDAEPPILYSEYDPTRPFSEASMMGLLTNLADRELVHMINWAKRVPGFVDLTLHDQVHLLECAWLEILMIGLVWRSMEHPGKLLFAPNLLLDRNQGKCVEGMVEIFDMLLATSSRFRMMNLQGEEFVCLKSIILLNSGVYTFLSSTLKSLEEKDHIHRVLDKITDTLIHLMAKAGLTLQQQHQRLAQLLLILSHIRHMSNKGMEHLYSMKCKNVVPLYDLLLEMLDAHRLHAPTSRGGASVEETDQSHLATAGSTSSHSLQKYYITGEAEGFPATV
SMILES,Potency [1],Potency [2],outcome [3],Potency [4],Potency [5],Potency [6],Potency [7],Potency [8],outcome [9],outcome (Aromatase (Homo sapiens)),Potency [10],Potency [11],Potency [12],outcome [13],Potency [14],outcome [15],outcome [16],outcome [17],Potency [18],Potency [19]
CC1=CC(=O)[C@H]2C[C@@H]1C2(C)C,inactive,inactive,inactive,inactive,inactive,inactive,inactive,inactive,inactive,inactive,inactive,inactive,inactive,inactive,inactive,inactive,inactive,inactive,–,–
C[N+]1(C)CCCC(OC(=O)C(O)(c2ccccc2)c2ccccc2)C1 (configuration not stated),inactive,inactive,inactive,inactive,inactive,inactive,–,–,inactive,inactive,inactive,–,–,inactive,inactive,inactive,inactive,inactive,inactive,inactive
c1coc(CNc2ncnc3nc[nH]c23)c1,inactive,inactive,inactive,inactive,inactive,inactive,–,–,inactive,inactive,inactive,inactive,–,inactive,–,inactive,inactive,inactive,inactive,inactive
CCCC(C)C(=O)OCC (configuration not stated),inactive,inactive,inactive,inactive,inactive,inactive,inactive,–,inactive,inactive,inactive,inactive,inactive,inactive,inactive,inactive,inactive,–,–,inactive
CO[C@@]1(NC(=O)CSC[C@@H](N)C(=O)O)C(=O)N2C(C(=O)O)=C(CSc3nnnn3C)CS[C@@H]21,inactive,inactive,inactive,inactive,inactive,inactive,inactive,inactive,–,inactive,inactive,inactive,inactive,inactive,–,inactive,inactive,inactive,inactive,–
CC[C@H]1OC(=O)[C@H](C)[C@@H](O[C@H]2C[C@@](C)(OC)[C@@H](O)[C@H](C)O2)[C@H](C)[C@@H](O[C@@H]2O[C@H](C)C[C@H](N(C)C)[C@H]2O)[C@](C)(OC)C[C@@H](C)C(=O)[C@H](C)[C@@H](O)[C@]1(C)O,inactive,inactive,inactive,inactive,inactive,inactive,inactive,inactive,–,inactive,inactive,inactive,inactive,inactive,inactive,inactive,inactive,inactive,inactive,inactive
CC(CO)(CO)[N+](=O)[O-],inactive,inactive,inactive,inactive,inactive,inactive,–,inactive,inactive,–,inactive,–,inactive,inactive,inactive,inactive,inactive,–,–,–
CC(N)C12CC3CC(CC(C3)C1)C2 (configuration not stated),inactive,inactive,inactive,inactive,inactive,inactive,inactive,inactive,inactive,inactive,inactive,inactive,inactive,inactive,inactive,inactive,inactive,inactive,–,–
O=[N+]([O-])c1ccc(/C=N\O)o1,inactive,inactive,inactive,inactive,inactive,inactive,inactive,–,inactive,inactive,inactive,inactive,inactive,inactive,–,inactive,inactive,–,inactive,–
COc1ccccc1OCC1CNC(=O)O1 (configuration not stated),inactive,inactive,inactive,–,inactive,–,–,–,inactive,inactive,inactive,inactive,–,inactive,inactive,inactive,inactive,inactive,inactive,inactive
CC(=O)O[C@@]12CO[C@@H]1C[C@H](O)[C@@]1(C)C(=O)[C@H](O)C3=C(C)[C@@H](OC(=O)[C@H](O)[C@@H](NC(=O)OC(C)(C)C)c4ccccc4)C[C@@](O)([C@@H](OC(=O)c4ccccc4)[C@H]21)C3(C)C,29.8 nM (active) and 106 nM (active),0.0298 µM (active),inactive,inactive,–,inactive,inactive,59.6 nM (active) and inactive,inactive,inactive,26.6 µM (active),inactive,inactive,inactive,–,inactive,inactive,inactive,inactive,33.5 µM (active) and 26.6 µM (active)
C[C@H]1C[C@H]2[C@@H]3CCC4=CC(=O)C=C[C@]4(C)[C@H]3C(=O)C[C@]2(C)[C@@]1(O)C(=O)CO,inactive,inactive,inactive,inactive,–,inactive,inactive,–,inactive,inactive,inactive,inactive,inactive,inactive,inactive,inactive,inactive,inactive,inactive,inactive
COc1cc(C(=O)NCc2ccc(OCCN(C)C)cc2)cc(OC)c1OC,inactive,inactive,inactive,inactive,–,inactive,inactive,–,inactive,inactive,inactive,inactive,inactive,inactive,–,inactive,inactive,inactive,inactive,inactive
CCCCOCCOC(=O)CCCCCCCCC(=O)OCCOCCCC,inactive,inactive,inactive,–,inactive,–,–,–,inactive,inactive,inactive,inactive,inactive,inactive,inactive,inactive,inactive,inactive,inactive,inactive
CCCCCC(C)N (configuration not stated),inactive,inactive,inactive,–,inactive,–,–,inactive,inactive,inactive,inactive,inactive,inactive,inactive,inactive,inactive,inactive,inactive,inactive,inactive
